Most compounds without a hit are left out; they make up all but 19% or so of the library.
TDP1 cell CPT = qHTS for Inhibitors of human tyrosyl-DNA phosphodiesterase 1 (TDP1): qHTS in cells in presence of CPT. Potency, µM (titrated, usually from 46.2 µM), for inactives: at the highest dose activity change, negative = growth inhibition, hits mostly inhibitors. AID 686979, 2013. chicken DT40 Tdp1-/-;hTDP1 cells + 20 nM CPT, ATP luminescence, 48 h. 420,000 compounds, 12% hits; also: potency is read from the fitted curve at half-maximal effect; nearly all actives have a fitted effect of over 55% in size
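Chicken DT40 Tdp1-/- cells stably complemented with human TDP1 were seeded at 400 cells/well in medium containing 20 nM camptothecin, exposed to pin-transferred compounds, and grown at 37 °C for at least 48 hr. Viability was read as ATP luminescence.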
IL1B secr inh = qHTS for Inhibitors of Inflammasome Signaling: IL-1-beta AlphaLISA Primary Screen; AID 743279, 2014; THP-1 LPS/ATP IL-1B secretion, AlphaLISA, 16 h; stronger effect = lower value; 360,000 compounds, 4.7% hits; activity change, % at 57.5 µM; in the data active = activity change below about -50%; inconclusive = mostly about -30% to -49%
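Secreted IL-1B measured by AlphaLISA bead assay after 16 h compound exposure of THP-1 cells; compounds (final up to 57.5 uM) added 1 h before LPS (250 ng/mL) and ATP (1.25 mM) stimulation; lower signal means less secretion.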
HT1080-NT tox = qHTS for induction of synthetic lethality in tumor cells producing 2HG: qHTS for the HT-1080-NT fibrosarcoma cell line | Potency, µM (doses to about 46.1 µM), without a hit: top-dose activity, negative = less viability, most hits filed as cytotoxic | 360,000 compounds, 1.6% hits | HT-1080-NT fibrosarcoma viability, CellTiter-Glo ATP luminescence, 48 h;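 also: NT is the 2HG producing partner of a matched IDH1 knockdown line; potency is read from the fitted curve at half-maximal effect; 0% = DMSO-treated cells and -100% = media-only wells without cells; nearly all actives have a fitted effect of over 55% in size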
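HT-1080-NT fibrosarcoma cells (2HG-overproducing), 750 cells/well in RPMI with 5% FBS, dosed after 2 h and incubated 48 h at 37C. CellTiter-Glo luminescence normalized to DMSO and no-cell wells; concentration-response curves fitted and classed.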
TDP1 cell noCPT = qHTS for Inhibitors of human tyrosyl-DNA phosphodiesterase 1 (TDP1): qHTS in cells in absence of CPT. Potency, µM (doses to about 46.2 µM), for the others: at the top dose activity change, negative = growth inhibition, most hits filed as inhibitors. 420,000 compounds, 15% hits. DT40 Tdp1-/- hTDP1 cells, no CPT, ATP luminescence, 48 h; also: potency is read from the fitted curve at half-maximal effect; nearly all actives have a fitted effect of over 55% in size
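Readout: luminescence from CellTiter-Glo after 30 min in the dark at RT. Cells: DT40 Tdp1-/- with stable hTDP1, 400/well. Exposure: compounds alone, ≥48 hr, 37 °C.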
HT1080 IDH1KD tx = qHTS for induction of synthetic lethality in tumor cells producing 2HG: qHTS for the HT-1080-IDH1KD cell line; HT-1080 IDH1 knockdown viability, ATP luminescence, 48 h; Potency, µM (titrated, usually from 46.1 µM), for inactives: top-dose activity, negative = toxicity, hits mostly cytotoxic; 360,000 compounds, 2% hits;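 also: potency is read from the fitted curve at half-maximal effect; 0% = DMSO wells and -100% = cell-free medium wells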
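Luminescent ATP read-out (CellTiter-Glo, 10 min at room temperature) after 48 h compound exposure at 37 °C gave viability of IDH1-knockdown HT-1080 cells. Activity was normalised to DMSO and cell-free wells, then fitted as concentration-response curves.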
Numbers without * were called inactive; ? = inconclusive; . = no result given; [ ] = remark or other dose. Unless noted, calls follow the shape of the dose curve; as a rule, active = well fitted curve in the direction sought with a large enough effect; inconclusive = small, poorly fitted or top-dose-only effect, or another doubt; inactive = no such curve, though single readings can be large; an effect the other way counts as inactive or inconclusive. Unless noted, % is scaled to controls: 0 for no effect and ±100 for the full control effect.

SMILES	TDP1 cell CPT	IL1B secr inh	HT1080-NT tox	TDP1 cell noCPT	HT1080 IDH1KD tx
Cc1cc(/C=C2\SC(=Nc3ccc(F)cc3)NC2=O)c(C)n1-c1ccc(S(N)(=O)=O)cc1	5.17µM*	-8.2	6.51µM*	5.17µM*	5.17µM*
CC(C)NC(=O)C1Cc2c(-c3ccccc3Oc3ccccc3)ccnc2O1 (centres undefined)	?	-7.7	-8.0%	?	-8.9%
COc1cccc(C(=O)Cn2c(Br)nc3c2c(=O)n(C)c(=O)n3C)c1	?	27.6	7.5%	9.2µM*	2.5%
CC(=O)Nc1c(C#N)c(C(C)(C)C)cn1C	0.4%	0.0	8.8%	-16.1%	-11.2%
CCOc1ccc(CCNC(=O)Cn2nnc(-c3ccccc3Cl)n2)cc1OCC	-24.5%	.	.	-26.8%	.
COc1ccc2occ(C(=O)c3coc4ccc(O)c(CN(C)C)c34)c2c1	16.4µM*	-1.7	-3.3%	?	-16.4%
NC1(c2ccc(-c3nc4ccn5c(=O)[nH]nc5c4cc3-c3ccccc3)cc2)CCC1	0.376µM*	.	.	0.596µM*	.
CCNC(=O)C[C@@H]1C=C[C@@H](NS(=O)(=O)c2ccc(F)cc2)[C@@H](CO)O1	12.2%	10.7	17.1%	12.5%	16.8%
COc1ccc(C2c3c(n(C)c4ccccc34)C(=O)N2CC(=O)Nc2cc(Cl)ccc2C)cc1 (centres undefined)	?	.	.	20.6µM*	.
CS(=O)(=O)N1CCc2cc(S(=O)(=O)Nc3ccc4c(c3)OCCO4)ccc21	11.6µM*	-21.6	?	8.2µM*	-22.4%
Cc1ccccc1-c1noc(-c2ccc(NC3CCCC3)c([N+](=O)[O-])c2)n1	-11.7%	.	.	-18.6%	.
CC(CCc1ccccc1)NC(=O)Cc1cccs1 (centres undefined)	2.3%	19.6	-12.4%	-14.9%	-7.2%
COc1ccc(N(C)C(=O)Cc2c(C(=O)O)n(C)c3ccccc23)c(OC)c1	16.9%	16.1	4.3%	-2.4%	8.3%
CC1(C(=O)NCc2cccc(C(F)(F)F)c2)CCN1Cc1ccc(-c2ccccc2)o1 (centres undefined)	?	-18.9	?	?	?
COc1ccc(NC(=O)C2=CN3CCS(=O)(=O)N=C3C=C2)c(OC)c1	18.4%	22.7	17.0%	-16.0%	0.0%
Cc1cc(C)n(-c2nc3ccccc3nc2Nc2cccc(C(=O)NCCc3ccccc3)c2)n1	-21.7%	.	.	?	.
COc1cc(C(=O)OCc2cccc(S(=O)(=O)N3CCOCC3)c2)ccc1OCC(C)C	-21.6%	21.1	-6.9%	-21.6%	-2.6%
COc1ccc(-c2noc(N3CCC(C(=O)Nc4cc(OC)ccc4OC)CC3)n2)cc1	20.6µM*	-20.3	-23.0%	20.6µM*	-3.8%
Cc1ccccc1OCCNc1cc(N2CCCCC2)ccc1[N+](=O)[O-]	20.6µM*	-16.8	-13.7%	?	-18.6%
Cc1cc(C)n(CC(=O)NCc2cc(-c3nn(C)c(=O)c4ccccc34)ccc2C)n1	?	-1.1	-4.7%	16.4µM*	-3.3%
CN1CC(O)(C(O)C(O)C(O)CO)SC1=S (centres undefined)	4.1%	11.5	2.7%	4.5%	4.8%
NNC(=S)Nc1ccccc1Cl	?	25.5	?	7.31µM*	?
CCOC(=O)c1ccccc1NC(=O)c1cn(-c2ccc(C)c(C)c2)c(=O)c2ccccc12	20.6µM*	?	-4.2%	?	-1.7%
N#Cc1nc(COc2ccc(F)cc2)oc1N1CCN(Cc2ccccc2)CC1	?	?	-5.0%	?	-9.0%
O=C(/C=C/c1ccc([N+](=O)[O-])cc1)NCc1cccnc1	-15.6%	-2.0	-2.9%	-11.0%	-2.4%
SMILES	TDP1 cell CPT	IL1B secr inh	HT1080-NT tox	TDP1 cell noCPT	HT1080 IDH1KD tx
OCC1(CCOc2ccccc2)CCN(Cc2ccccc2OC(F)F)CC1	-26.5%	-79.2*	-26.9%	?	?
COc1ccc(OC)c(S(=O)(=O)Nc2ccc3c(c2)N(C(C)=O)CCC3)c1	-18.5%	9.1	-6.2%	-25.9%	0.0%
COc1ccc(Nc2nc(N)nc(CSC(=S)N3CCN(c4ccccc4)CC3)n2)cc1	?	-15.0	-2.3%	18.4µM*	-1.8%
OC(COc1ccc(F)cc1Cl)CN1CCC(Cc2ccccc2)CC1 (centres undefined)	?	-61.2*	-17.2%	20.6µM*	-15.1%
Cc1ccc(NC(=O)c2sc3nc(C)nc(N4CCN(c5ccccn5)CC4)c3c2C)c(C)c1	-26.1%	-60.2*	-4.0%	?	-9.5%
CC1=CC(C)(C)N2C(=O)C3(C(C#N)=C(N)OC4=C3C(=O)CCC4)c3c(C)c(C)cc1c32 (centres undefined)	-16.8%	-13.9	-8.8%	?	-13.3%
Cc1ccc(-c2nc(CSCC(=O)N3CCN(c4ccccn4)CC3)c(C)o2)cc1	18.4µM*	-15.5	-20.8%	20.6µM*	-10.2%
CCOC(=O)C(C)n1cnc2c(nnn2-c2ccc(C)cc2)c1=O (centres undefined)	-7.0%	0.0	2.7%	-15.7%	6.9%
O=C(CSc1nnc(CN2CCCC2)n1-c1ccccc1)c1ccc2c(c1)OCO2	?	-27.4	7.0%	16.4µM*	5.7%
CCOC(=O)c1c(NC(=O)COC(=O)c2ccc([N+](=O)[O-])cc2)sc(C(=O)N(C)C)c1C	16.6%	-5.5	8.2%	-2.8%	0.9%
OCC1(CCOc2ccccc2)CCN(Cc2cc(Cl)ccc2O)CC1	?	?	?	-28.5%	-27.1%
CCN(CC)S(=O)(=O)c1cccc(-c2nnc(SCc3nc4ccccc4s3)o2)c1	?	-25.9	-5.3%	20.6µM*	-16.5%
CC(C)(Cc1c[nH]c2ccccc12)NCC(O)COc1ccccc1C#N (centres undefined)	21.1µM*	.	.	23.7µM*	.
c1ccc(-c2noc(-c3ccncc3)n2)nc1	?	-5.0	11.2µM*	?	?
CCc1cc(C(=O)NCC(c2ccc(OC)cc2)N2CCOCC2)sc1C (centres undefined)	-9.2%	-8.0	0.1%	-21.7%	1.0%
COc1ccc(Nc2cc(C)nc(NCc3ccccc3)n2)cc1	5.17µM*	-98.7*	18.4µM*	4.61µM*	20.6µM*
COCCOc1cc(-n2cccc2)c(Cl)cc1Cl	-1.0%	8.7	18.4%	-15.0%	1.9%
CC(=O)NC(=S)Nc1ccccc1N1CCCCC1	-6.1%	26.1	-3.0%	-15.3%	0.2%
